Results published in PubChem BioAssay AID1159580 (chemical genetic matrix, 2015).
Values joined by “and” are separate entries in the source; they are usually repeats but may differ in a detail not shown here. Equal values may be shown once. Screen size: about 5,500 compounds; about 2,000 (36%) were called active. Inconclusive results (about 18%) are left out. No stated cut-off is given here; in the data, active means normalized growth mostly below about 0.91 (no sharp cut-off); inconclusive means no clear call, values can overlap the other calls; inactive means mostly above about 0.92. Some of the results follow.

Test: chemical genetic growth profiling, strain panel (AID 1159580);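 further: tested at 20 µM; growth read once vehicle control cultures reached saturation at 30 °C; 1 = growth at the plate median or of vehicle wells; lower values mean less growth of the strain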
Conditions: S. cerevisiae deletion strains, growth OD
[1] = locus YAL013W, strain DEP1, active compounds read low

Measured: normalized growth

OC[C@H]1O[C@@H](n2cnc3c(NC4CCCC4)ncnc32)C(O)[C@H]1O (stereo partly specified)
inactive: [1] 0.994 | locus YAL040C, strain CLN3, active compounds read low 0.989 | locus YER002W, strain NOP16, active compounds read low 1.03 | locus YJR075W, strain HOC1, active compounds read low 1.01 | locus YMR263W, strain SAP30, active compounds read low 1.03 | locus YNL128W, strain TEP1, active compounds read low 1 | locus YNL175C, strain NOP13, active compounds read low 1.03 | locus YNL197C, strain WHI3, active compounds read low 1.04 | locus YNL224C, strain SQS1, active compounds read low 1 | locus YOR083W, strain WHI5 (second series), active compounds read low 1.03 | locus YPL055C, strain LGE1, active compounds read low 1.01

C[C@@H]1CC[C@@]23CCC4(C)[C@@](C=CC5[C@@]6(C)CCC(=O)C(C)(C)C6CC[C@]54C)(OC2=O)C3[C@H]1C (stereo partly specified)
active: locus YHR094C, strain hxt1, active compounds read low 1.11 [resistant] | locus YLR371W, strain rom2, active compounds read low 1.1 [resistant]
inactive: [1] 1.03 | locus YAL021C, strain ccr4, active compounds read low 0.998 | locus YAL026C, strain drs2, active compounds read low 1.01 | locus YAL030W, strain snc1, active compounds read low 0.998 | locus YBL061C, strain skt5, active compounds read low 0.994 | locus YBR009C, strain hhf1, active compounds read low 1.02 | locus YBR021W, strain FUR4, active compounds read low 1.01 | locus YBR023C, strain chs3, active compounds read low 1 | locus YBR171W, strain sec66, active compounds read low 0.99 | locus YBR229C, strain ROT2, active compounds read low 1.02 | locus YBR231C, strain swc5, active compounds read low 1.01 | locus YBR279W, strain paf1, active compounds read low 0.99 | locus YCL011C, strain gbp2, active compounds read low 1.02 | locus YCL016C, strain dcc1, active compounds read low 0.981 | locus YCL029C, strain bik1, active compounds read low 1.03 | locus YCL061C, strain MRC1, active compounds read low 1.01 | locus YCL069W, strain vba3, active compounds read low 0.997 | locus YCR088W, strain abp1, active compounds read low 0.992 | locus YDL005C, strain med2, active compounds read low 1 | locus YDL035C, strain GPR1, active compounds read low 1.02 | locus YDL040C, strain nat1, active compounds read low 0.997 | locus YDL074C, strain BRE1, active compounds read low 1.01 | locus YDL101C, strain DUN1, active compounds read low 1.03 | locus YDL185W, strain tfp1, active compounds read low 0.989 | locus YDL192W, strain arf1, active compounds read low 1.01 | locus YDR001C, strain nth1, active compounds read low 0.987 | locus YDR069C, strain doa4, active compounds read low 1 | locus YDR101C, strain arx1, active compounds read low 1.01 | locus YDR137W, strain rgp1, active compounds read low 1.04 | locus YDR150W, strain NUM1, active compounds read low 1.02 | locus YDR159W, strain sac3, active compounds read low 1 | locus YDR162C, strain NBP2, active compounds read low 1.04 | locus YDR195W, strain ref2 0.957 | locus YDR297W, strain sur2, active compounds read low 1.02 | locus YDR318W, strain mcm21, active compounds read low 1.04 | locus YDR334W, strain swr1, active compounds read low 0.998 | locus YDR335W, strain msn5, active compounds read low 1 | locus YDR388W, active compounds read low 1 | locus YDR392W, strain spt3, active compounds read low 1.01 | locus YDR502C, strain sam2, active compounds read low 1.02 | locus YEL003W, strain gim4, active compounds read low 1.01 | locus YEL037C, strain rad23, active compounds read low 1.01 | locus YEL061C, strain CIN8 (second series), active compounds read low 0.99 | locus YEL061C, strain CIN8, active compounds read low 1.02 | locus YER015W, strain faa2, active compounds read low 1.01 | locus YER016W, strain bim1, active compounds read low 0.993 | locus YER110C, active compounds read low 1.01 | locus YER111C, strain swi4, active compounds read low 0.995 | locus YER155C, strain BEM2 (second series), active compounds read low 1.01 | locus YER155C, strain BEM2, active compounds read low 1.02 | locus YER167W, strain BCK2, active compounds read low 1.01 | locus YFR010W, strain ubp6, active compounds read low 1.02 | locus YGL078C, strain dbp3, active compounds read low 1.01 | locus YGL086W, strain mad1, active compounds read low 1 | locus YGL167C, strain pmr1, active compounds read low 0.994 | locus YGL173C, strain kem1, active compounds read low 1.01 | locus YGL227W, strain vid30, active compounds read low 0.983 | locus YGL240W, strain doc1, active compounds read low 1.03 | locus YGL248W, strain PDE1, active compounds read low 1.02 | locus YGL253W, strain hxk2, active compounds read low 1 | locus YGR135W, strain pre9, active compounds read low 1 | locus YGR229C, strain SMI1, active compounds read low 1.02 | locus YGR252W, strain gcn5, active compounds read low 1.02 | locus YHR013C, strain ard1, active compounds read low 0.986 | locus YHR027C, strain rpn1, active compounds read low 1.01 | locus YHR030C, strain SLT2, active compounds read low 1.02 and 0.996 | locus YHR079C, strain IRE1 (second series), active compounds read low 1.02 | locus YHR079C, strain IRE1, active compounds read low 1.01 | locus YHR129C, strain ARP1, active compounds read low 1.02 | locus YHR142W, strain chs7, active compounds read low 0.97 | locus YHR200W, strain rpn10, active compounds read low 1.02 | locus YIL066C, strain RNR3, active compounds read low 1.03 | locus YIL073C, strain SPO22, active compounds read low 1 | locus YIL125W, strain kgd1, active compounds read low 0.992 | locus YIR030C, strain dcg1, active compounds read low 1.04 | locus YJL092W, strain hpr5, active compounds read low 0.989 | locus YJL095W, strain BCK1 (second series), active compounds read low 1 | locus YJL095W, strain BCK1, active compounds read low 1.04 and 0.991 | locus YJL115W, strain asf1, active compounds read low 0.993 | locus YJL129C, strain trk1, active compounds read low 0.98 | locus YJL134W, strain LCB3, active compounds read low 1.01 | locus YJL154C, strain vps35, active compounds read low 0.981 | locus YJL164C, strain tpk1, active compounds read low 1.01 | locus YJL166W, strain qcr8, active compounds read low 1.01 | locus YJL168C, strain set2, active compounds read low 1.01 | locus YJL187C, strain SWE1 (second series), active compounds read low 1.03 | locus YJL187C, strain SWE1, active compounds read low 0.993 | locus YJR043C, strain POL32, active compounds read low 1.02 | locus YJR066W, strain TOR1, active compounds read low 0.953 | locus YKL009W, strain mrt4, active compounds read low 1.01 | locus YKL068W, active compounds read low 1.02 | locus YKL085W, strain MDH1 (second series), active compounds read low 1 | locus YKL085W, strain MDH1, active compounds read low 1 | locus YKL160W, strain elf1, active compounds read low 0.999 | locus YKR001C, strain vps1, active compounds read low 0.977 | locus YKR026C, strain gcn3, active compounds read low 1 | locus YKR091W, strain srl3, active compounds read low 0.994 | locus YLL001W, strain dnm1, active compounds read low 0.982 | locus YLL026W, active compounds read low 1 | locus YLL041C, strain sdh2, active compounds read low 1 | locus YLR027C, strain aat2, active compounds read low 1.02 | locus YLR039C, strain RIC1, active compounds read low 1.05 | locus YLR058C, strain SHM2, active compounds read low 1.02 | locus YLR102C, strain apc9, active compounds read low 1.01 | locus YLR113W, strain HOG1, active compounds read low 1 | locus YLR221C, strain rsa3, active compounds read low 0.988 | locus YLR258W, strain gsy2, active compounds read low 1.01 | locus YLR262C, strain YPT6 (second series), active compounds read low 1.02 | locus YLR262C, strain YPT6, active compounds read low 1.07 | locus YLR268W, strain sec22, active compounds read low 0.995 | locus YLR320W, strain mms22, active compounds read low 1 | locus YLR330W, strain CHS5, active compounds read low 1.02 | locus YLR342W, strain FKS1 (second series), active compounds read low 1.01 | locus YLR342W, strain FKS1, active compounds read low 1.01 | locus YLR357W, strain rsc2, active compounds read low 0.991 | locus YLR370C, strain arc18, active compounds read low 0.996 | locus YLR384C, strain iki3, active compounds read low 0.989 | locus YLR418C, strain cdc73, active compounds read low 1.01 | locus YML016C, strain PPZ1, active compounds read low 1.02 | locus YML032C, strain rad52, active compounds read low 1.04 | locus YML120C, strain ndi1, active compounds read low 0.994 | locus YML124C, strain tub3, active compounds read low 1.02 | locus YMR058W, strain fet3, active compounds read low 1.01 | locus YMR078C, strain ctf18, active compounds read low 1.09 | locus YMR125W, strain sto1, active compounds read low 0.978 | locus YMR129W, active compounds read low 0.99 | locus YMR205C, strain PFK2, active compounds read low 0.983 | locus YMR223W, strain ubp8, active compounds read low 1.04 | locus YMR231W, strain pep5, active compounds read low 0.993 | locus YMR307W, strain GAS1, active compounds read low 1.06 | locus YNL067W, strain RPL9B, active compounds read low 1.02 | locus YNL071W, strain lat1, active compounds read low 1.01 | locus YNL153C, strain GIM3, active compounds read low 1.03 | locus YNL183C, strain NPR1, active compounds read low 0.964 | locus YNL209W, strain ssb2, active compounds read low 0.988 | locus YNL233W, strain BNI4, active compounds read low 1.03 | locus YNL248C, strain rpa49, active compounds read low 1.02 | locus YNL250W, strain rad50, active compounds read low 1 | locus YNL271C, strain bni1, active compounds read low 1.01 | locus YNL298W, strain CLA4, active compounds read low 1.01 | locus YNL307C, strain MCK1, active compounds read low 1.02 | locus YNL322C, strain KRE1 (second series), active compounds read low 1 | locus YNL322C, strain KRE1, active compounds read low 1.01 | locus YNR049C, strain mso1, active compounds read low 0.994 | locus YNR052C, strain pop2, active compounds read low 1.02 | locus YOL006C, strain TOP1, active compounds read low 1 | locus YOL012C, strain htz1 1.03 | locus YOL147C, strain pex11, active compounds read low 1.01 | locus YOR001W, strain rrp6, active compounds read low 1.02 | locus YOR061W, strain CKA2, active compounds read low 1.01 | locus YOR069W, strain VPS5, active compounds read low 1.01 | locus YOR070C, strain gyp1, active compounds read low 0.995 | locus YOR080W, strain dia2, active compounds read low 0.996 | locus YOR083W, strain WHI5, active compounds read low 1.01 | locus YOR106W, strain vam3, active compounds read low 1 | locus YOR136W, strain idh2, active compounds read low 1.01 | locus YOR144C, strain elg1, active compounds read low 1.02 | locus YOR184W, strain ser1, active compounds read low 1.01 | locus YOR231W, strain MKK1, active compounds read low 1.01 | locus YOR265W, strain rbl2, active compounds read low 1.01 | locus YOR270C, strain vph1, active compounds read low 1.03 | locus YOR290C, strain snf2, active compounds read low 0.97 | locus YOR316C, strain cot1, active compounds read low 1.03 | locus YPL051W, strain arl3, active compounds read low 1.04 | locus YPL078C, strain atp4, active compounds read low 1.01 | locus YPL106C, strain sse1, active compounds read low 1.01 | locus YPL240C, strain hsp82, active compounds read low 0.996 | locus YPL256C, strain CLN2, active compounds read low 0.987 | locus YPR119W, strain clb2, active compounds read low 1.02 | locus YPR141C, strain kar3, active compounds read low 1.04 | locus YPR163C, strain tif3, active compounds read low 1.01 | locus YPR167C, strain met16, active compounds read low 1.01 | strain wtn01, active compounds read low 0.995
